This is an account of results in PubChem BioAssay (Tox21).

The structures appear in SMILES notation. Inconclusive results are not listed. Where a structure was tested more than once in an assay, its records may differ in their call. The source made the active and inactive calls. Unless noted, calls follow the shape of the dose curve; as a rule, active = well fitted curve in the direction sought with a large enough effect in the repeat runs; inconclusive = weak or mixed curves; inactive = no such curve, though single readings can be large; an effect the other way counts as inactive or inconclusive.

Assay [1] in a line: qHTS RealTime-Glo MT Cell Viability Assay in HEK293 cells - 0 hour (AID 1224880). Also: top concentration of the series differs between compounds; nearly all actives have a fitted effect of over 45% in size. The method in brief: (§1)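 Kinetic, non-lysing viability readout. Seed HEK293 (600/well) with reagent, incubate 5 h at 37 C/5% CO2, pin 23 nL compound in DMSO, incubate at 37 C, read luminescence at 0, 8, 16, 24, 32, 40 h.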
The nature of assay [2]: A CellTox Green Cytotoxicity Assay to monitor cytotoxicity in HEK293 cells - 32 hour (AID 1224881). Also: nearly all actives have a fitted effect of over 40% in size. The method, boiled down:
(§2)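 Real-time, in one plate: 600 HEK293 cells/well with dead-cell DNA dye, pinned compound after 5 h, 37 C incubation over 40 h; viable cells give no appreciable fluorescence.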

A short description of assay [3]: A CellTox Green Cytotoxicity Assay to monitor cytotoxicity in HepG2 cells - 0 hour (AID 1224882). Also: nearly all actives have a fitted effect of over 35% in size. The method in brief: (§3)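 Cytotoxicity was tracked as dead-cell DNA fluorescence in HepG2 cells treated with test compounds at 37 C; each time-point value comes from one kinetic series spanning 0, 8, 16, 24, 32 and 40 h.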
Assay [4] in a line: A CellTox Green Cytotoxicity Assay to monitor cytotoxicity in HepG2 cells - 32 hour (AID 1224883). Also: nearly all actives have a fitted effect of over 50% in size. The method in brief:
as §3

Assay [5] is described as follows: A CellTox Green Cytotoxicity Assay to monitor cytotoxicity in HEK293 cells - 8 hour (AID 1224884). Also: nearly all actives have a fitted effect of over 35% in size. The method, boiled down: as §2
A short description of assay [6]: qHTS RealTime-Glo MT Cell Viability Assay in HepG2 cells - 16 hour (AID 1224885). Also: nearly all actives have a fitted effect of over 50% in size. The method in brief:
(§4)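 HepG2 cells (600/well) were dispensed with RealTime-Glo reagents, incubated 5 h at 37 °C, then treated with compounds in DMSO for up to 40 h. Nonlytic NanoLuc luminescence reflecting viable cells was read at each stated time point.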
For orientation: In qHTS, concentration-response curves come from the screen itself.

The nature of assay [7]: qHTS RealTime-Glo MT Cell Viability Assay in HEK293 cells - 24 hour (AID 1224886). Also: top concentration of the series differs between compounds; nearly all actives have a fitted effect of over 50% in size. The method in brief:
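HEK293 cells seeded with NanoLuc/prosubstrate reagent, rested 5 h at 37 C, then dosed and kept at 37 C up to 40 h. Nonlytic real-time luminescence from viable cells read at 0, 8, 16, 24, 32 and 40 h.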

Assay [8] can be described thus: qHTS RealTime-Glo MT Cell Viability Assay in HEK293 cells - 8 hour (AID 1224887). Also: top concentration of the series differs between compounds; nearly all actives have a fitted effect of over 50% in size. The method, boiled down:
as §1

Assay [9] in a line: A CellTox Green Cytotoxicity Assay to monitor cytotoxicity in HEK293 cells - 16 hour (AID 1224888). Also: nearly all actives have a fitted effect of over 35% in size. The method in brief: as §2
Assay [10] can be described thus: qHTS RealTime-Glo MT Cell Viability Assay in HepG2 cells - 0 hour (AID 1224889). Also: nearly all actives have a fitted effect of over 50% in size. The method, boiled down:
as §4

The nature of assay [11]: A CellTox Green Cytotoxicity Assay to monitor cytotoxicity in HepG2 cells - 8 hour (AID 1224890). Also: nearly all actives have a fitted effect of over 45% in size. The method, boiled down: as §3
A short description of assay [12]: qHTS assay to identify small molecule antagonists of the estrogen receptor alpha (ER-alpha) signaling pathway using the BG1 cell line in the presence of 0.1 nM 17-beta-estradiol - cell viability counter screen (AID 1259241). Also: nearly all actives have a fitted effect of over 40% in size. The method, boiled down:
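VM7Luc4E2 cells (endogenous full-length ER-alpha, 4xERE-luciferase), cultured 5 days in charcoal-stripped serum, exposed to compounds with 0.1 nM 17beta-estradiol (final) for 22 hr at 37C. Viability read in same wells as live-cell protease fluorescence after 30 min.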

A short description of assay [13]: qHTS assay to identify small molecule antagonists of the androgen receptor (AR) signaling pathway using the MDA cell line in the presence of 0.5 nM R1881 - cell viability counter screen (AID 1259242). Also: nearly all actives have a fitted effect of over 45% in size. The method, boiled down: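 Cells seeded at 3,000/well and allowed 5 hr at 37C, 0% CO2 before compound transfer and R1881 (0.5 nM final) addition; 16 hr later, live-cell protease fluorescence indicated cytotoxicity.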

Assay [14] deals with Estrogen receptor (Homo sapiens) (UniProt P03372). As to the kind of experiment: qHTS assay to identify small molecule antagonists of the estrogen receptor alpha (ER-alpha) signaling pathway using the BG1 cell line in the presence of 0.1 nM 17-beta-estradiol (AID 1259244). Also: nearly all actives have a fitted effect of over 50% in size. The method, boiled down: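 Luciferase signal from VM7Luc4E2 ERE-reporter cells, co-dosed with test compound and 0.1 nM final 17beta-estradiol for 22 h, read with ONE-Glo.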

Assay [15] can be described thus: qHTS assay to identify small molecule phospholipidosis (PLD) inducers (AID 1259344; active = well fitted curve in the direction sought with a large enough effect; an effect the other way counts as inactive or inconclusive). The method in brief: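 After 4 h attachment on collagen I, HepG2 cells were dosed with compound alongside LipidTOX Red, kept 24 h at 37 C, fixed, and imaged for lamellar phospholipid pits.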
A short description of assay [16]: qHTS assay to identify small molecule HDAC inhibitors (AID 1259364). Also: potency is read from the fitted curve at half-maximal effect.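 Also: wild-type HCT-116 cells with endogenous class I/II HDAC activity; nearly all actives have a fitted effect of over 45% in size.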 The method in brief: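 HCT-116 wt cells, 1,500/well, overnight attach. Compounds (DMSO) 2 h, 37 °C. HDAC-Glo I/II, 30 min RT. Luminescence.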
Assay [17] is described as follows: qHTS assay to identify small molecule HDAC inhibitors - cell viability counter screen (AID 1259365). The method in brief:
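Wild-type HCT-116 cells, 1,500/well, cultured overnight, then compound-treated 2 h at 37 C. Viability measured as ATP luminescence with CellTiter-Glo after 30 min at room temperature.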

A short description of assay [18]: qHTS assay to identify small molecule agonists of the sonic hedgehog signaling (Shh) pathway - cell viability counter screen (AID 1259366). Also: nearly all actives have a fitted effect of over 50% in size. The method, boiled down:
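NIH/3T3-derived Gli1-Luc reporter cells, 2,000 per well, received compound after 4 h and were treated about 23 h at 37C. Viability measured in the same wells by CellTiter-Fluor fluorescence after 1 h.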

Assay [19] is described as follows: qHTS assay to identify small molecule antagonists of the sonic hedgehog signaling (Shh) pathway - cell viability counter screen (AID 1259367). Also: nearly all actives have a fitted effect of over 55% in size. The method, boiled down: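 Conditioned medium drove Shh signaling in 3T3 Gli1-Luc cells exposed to compounds at 37C and 5% CO2. Viability was determined from CellTiter-Fluor fluorescence, with reagent incubated 1 hr after 23 hr of treatment.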

Sequence of Estrogen receptor (Homo sapiens) (P03372 whole entry, looked up): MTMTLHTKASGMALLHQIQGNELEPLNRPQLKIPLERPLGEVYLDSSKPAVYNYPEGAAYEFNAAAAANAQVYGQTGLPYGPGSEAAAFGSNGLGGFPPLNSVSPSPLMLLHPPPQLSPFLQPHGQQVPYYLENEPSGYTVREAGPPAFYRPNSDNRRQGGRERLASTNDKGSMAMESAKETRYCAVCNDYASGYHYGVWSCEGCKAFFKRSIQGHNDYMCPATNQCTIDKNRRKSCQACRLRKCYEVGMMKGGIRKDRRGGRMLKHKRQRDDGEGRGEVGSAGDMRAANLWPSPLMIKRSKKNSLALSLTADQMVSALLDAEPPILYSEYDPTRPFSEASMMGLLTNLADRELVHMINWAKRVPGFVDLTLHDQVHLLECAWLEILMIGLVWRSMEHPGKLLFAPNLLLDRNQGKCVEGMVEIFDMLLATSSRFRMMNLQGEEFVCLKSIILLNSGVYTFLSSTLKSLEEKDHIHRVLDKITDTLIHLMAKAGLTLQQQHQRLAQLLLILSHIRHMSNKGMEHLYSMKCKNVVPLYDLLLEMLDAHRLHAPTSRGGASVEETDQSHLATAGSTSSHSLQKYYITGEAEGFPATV

Consider `CS(=O)(=O)c1ccc([C@@H](O)[C@@H](CO)NC(=O)C(Cl)Cl)cc1`, for which the Potency entry in assay [1], in [2], in assay [3], in [4], in [5] and in [6] was “inactive” in each case. The Potency result in [7], in [8], in assay [9], in assay [10], in assay [11] and in assay [12] was “inactive” in each case. In addition, the Potency entry in assay [13], in assay [14], in [16], in assay [18] and in [19] was “inactive” each time. In addition, the compound was classed as inactive in assay [15] and in assay [17].

Regarding `C=C(C)C(=O)OCCCCCC`, the Potency result in [1], in [2], in assay [3], in [4], in [5] and in [6] was “inactive” throughout. For the same compound, the Potency entry in assay [7], in [8], in [9], in assay [10], in assay [11] and in [12] was “inactive” throughout. The Potency entry in [13], in assay [14], in assay [16], in [18] and in assay [19] was “inactive” each time. In assay [17], the result was inactive.

Consider `CCCCCCOC(C)=O`, for which the Potency entry in assay [1], in assay [2], in assay [3], in [4], in assay [5] and in assay [6] was “inactive” in each case. Also, the Potency result in assay [7], in assay [8], in assay [9], in assay [10], in [11] and in assay [12] was “inactive” in each case. Moreover, the Potency entry in assay [13], in assay [14], in [16], in [18] and in [19] was “inactive” each time. Besides, the call in [17] was inactive.

Turning to `CN(CCOc1ccc(CC2SC(=O)NC2=O)cc1)c1ccccn1` (centres undefined), the Potency entry in [1], in [2], in assay [3], in assay [4], in assay [5] and in assay [6] was “inactive” each time. Also, the Potency entry in assay [7], in assay [8], in assay [9], in assay [10], in [11] and in assay [12] was “inactive” in each case. The Potency entry in assay [13], in assay [14], in [18] and in assay [19] was “inactive” throughout. Besides, the compound was called inactive in [15] and in assay [17]. Besides, the Potency in assay [16] is 30.5 µM (active) and inactive.

As for `Cc1cc(NS(=O)(=O)c2ccc(N)cc2)no1`, the Potency entry in [1], in assay [2], in assay [3], in [4], in assay [5] and in assay [6] was “inactive” each time. For the same compound, the Potency entry in [7], in assay [8], in [9], in assay [10], in [11] and in assay [12] was “inactive” each time. Moreover, the Potency entry in assay [13], in [16], in assay [18] and in assay [19] was “inactive” throughout. Moreover, the compound was classed as inactive in assay [15] and in [17].

For `O=S(=O)(O)CCS`, the Potency result in assay [1], in assay [2], in assay [3], in assay [4], in [5] and in [6] was “inactive” throughout. The Potency result in assay [7], in assay [8], in assay [9], in [10], in assay [11] and in [12] was “inactive” each time. The Potency result in assay [13], in [14], in assay [16], in assay [18] and in assay [19] was “inactive” each time. The outcome in assay [15] and in [17] was inactive.

For `CCCCOCCOCCOC(=O)CCCCC(=O)OCCOCCOCCCC`, the Potency entry in assay [1], in [2], in [3], in assay [4], in [5] and in assay [6] was “inactive” in each case. Further, the Potency result in assay [7], in assay [8], in assay [9], in [10], in assay [11] and in [12] was “inactive” each time. Moreover, the Potency entry in assay [13], in [14], in [16], in assay [18] and in assay [19] was “inactive” throughout. For the same compound, the result in [17] was inactive.
